Reference: PubChem BioAssay

These molecules were tested against Fibroblast growth factor 10 (Homo sapiens) (UniProt O15520) (assay: FGF10 binders on small-molecule microarrays, primary screen, biochemical, small-molecule microarray, 635 nm fluorescence (AID 1102)). Details: FGF10 binding, fluorescence 635 nm, higher = more signal.
Chain of Fibroblast growth factor 10 (Homo sapiens) (O15520 whole entry, looked up): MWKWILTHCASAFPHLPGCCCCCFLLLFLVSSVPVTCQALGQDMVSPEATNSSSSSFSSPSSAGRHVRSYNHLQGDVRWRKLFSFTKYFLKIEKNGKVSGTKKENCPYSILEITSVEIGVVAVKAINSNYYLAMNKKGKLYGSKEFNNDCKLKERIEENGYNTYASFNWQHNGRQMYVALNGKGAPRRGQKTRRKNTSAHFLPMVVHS
`NC(=O)NCC#Cc1ccc2c(c1)[C@]1(C(=O)N2)[C@H](C(=O)O)[C@H]2C(=O)O[C@H](c3ccccc3)[C@H](c3ccccc3)N2[C@@H]1c1ccc(OCCO)cc1` was tested, and the composite z-score was 0.261.
With `[N-]=[N+]=Nc1ccccc1C[C@]1(C(=O)N2CCOCC2)N=C(c2ccc(OCCCO)cc2)O[C@H]1c1ccccc1` the composite z-score was 1.16.
In the case of `COc1ccc(C#Cc2ccc3c(c2)[C@]2(C(=O)N3)[C@H](c3ccc(O)cc3)N3[C@H](c4ccccc4)[C@H](c4ccccc4)OC(=O)[C@H]3[C@@H]2C(=O)O)cc1`, the composite z-score was 0.368.
In the case of `O=C1O[C@@H](c2ccccc2)[C@@H](c2ccccc2)N2[C@@H](c3ccc(OCCO)cc3)[C@]3(C(=O)Nc4ccccc43)[C@@H](C(=O)O)[C@H]12`, the composite z-score was 0.119.
`C=C(/C(=C/C[C@H](OC(C)=O)c1cccc(OCCO)c1)c1cnc2ccccc2c1)C(C)C` was tested, and the composite z-score was 0.904.
`COc1ccc([Si](C)(C)[C@H]2[C@H](CCn3cc([C@H](O)c4ccccc4)nn3)O[C@@]3(C(=O)N(Cc4ccc(N5C(=O)c6cccc7cccc5c67)cc4)c4ccccc43)[C@@H]2C)cc1` was tested, and the composite z-score was 0.324.
Work on `CCC(CC)C(O)C1C=CC2C(=O)N(c3ccccc3)C(=O)C2N1Nc1ccc(C(C)C)cc1` (stereo not drawn) yielded a composite z-score of 0.663.
`COC1OC[C@]2(C)[C@H]3C4=C(CN2C(=O)OC(C)(C)C)[C@H](C)C(CO)C(CO)C4CC[C@@H]13` (stereo partly drawn) gave a composite z-score of 0.513.
`COC(=O)[C@@]1(Cc2ccccc2N=[N+]=[N-])N=C(c2ccc(OCCCO)cc2)O[C@H]1c1ccccc1N=[N+]=[N-]` showed a composite z-score of 0.386.
`CC1CC/C=C\[C@H]2OC34C=CCN(C(C)C)C(=O)[C@H]3N(CCCCCCO)C(=O)[C@@H]4C2C(=O)O1` (stereo partly drawn) was tested, and the composite z-score was -1.16.
`COC(=O)[C@@]1(Cc2ccc(OC)cc2)[C@H]2c3cc(C(=O)N4CCCC4)n(Cc4cccc5ccccc45)c3C[C@H]2CN1C(=O)c1ccccc1` showed a composite z-score of 0.821.
`COc1ccc([Si](C)(C)[C@H]2[C@H](CC(=O)N(CCO)Cc3ccccc3)O[C@@]3(C(=O)N(Cc4cccc(N5CCOC5=O)c4)c4ccccc43)[C@@H]2C)cc1` was tested, and the composite z-score was 0.0549.
In the case of `Cc1cc(C)c(C(O)C2C=CC3C(=O)N(c4ccccc4)C(=O)C3N2Nc2ccc(C(C)C)cc2)c(C)c1` (stereo not drawn), the composite z-score was 0.978.
In the case of `C=C(/C(=C/C[C@@H](OC(C)=O)c1cccc(OCCO)c1)c1cc(C(=O)OC)ccc1OC)C(C)C`, the composite z-score was 0.855.
`O=C1O[C@H](c2ccccc2)[C@H](c2ccccc2)N2[C@H]1[C@@H](C(=O)Nc1nc3ccccc3s1)[C@]1(C(=O)Nc3ccc(C#CC4(O)CCCCCC4)cc31)[C@H]2c1ccccc1OCCO` showed a composite z-score of 1.35.
In the case of `CN1C(=O)C2C=CC(C(O)C#Cc3ccccc3)N(Nc3ccccc3)C2C1=O` (stereo not drawn), the composite z-score was 1.33.
For `C=CC[C@@]1(C(=O)N2CCOCC2)N=C(c2ccc(OCCCO)cc2)O[C@@H]1c1ccccc1CN=[N+]=[N-]`, the composite z-score was 1.48.
`COc1cc(OC)c(C(O)C2C=CC3C(=O)N(C)C(=O)C3N2NC(=O)OC(C)(C)C)cc1Br` (stereo not drawn) was tested, and the composite z-score was 1.32.
In the case of `CC(C)(C)OC(=O)CC[C@]1(C(=O)NCc2ccccc2)N=C(c2ccc(OCCCO)cc2)O[C@H]1c1ccccc1CN=[N+]=[N-]`, the composite z-score was 1.22.
Molecule `CCCCCCc1nc(C2CC2)cc2c1[Si](C(C)C)(C(C)C)O[C@H]2c1ccccc1` has a composite z-score of 0.402.
Molecule `COc1ccc(NC(=O)O[C@H]2[C@H](OC(=O)Nc3ccccc3)[C@H](OC(=O)Nc3ccccc3)[C@@H](OC)O[C@@H]2CO)cc1` has a composite z-score of 1.27.
With `COc1ccc([Si](C)(C)[C@@H]2[C@@H](CCO)O[C@]3(C(=O)N(Cc4ccc(N5CCCCC5=O)cc4)c4ccccc43)[C@H]2C)cc1` the composite z-score was 1.21.
In the case of `COC(=O)c1cn(C[C@@H](Cc2ccccc2)NC(=O)N[C@H](CO)CCc2oc(C(C)=O)c(C(=O)OC)c2C(=O)OC)nn1`, the composite z-score was 0.738.
For `C=C(CCCC)/C(=C/C[C@@H](OC(=O)c1ccncc1)c1ccccc1OCCO)c1cnc2ccccc2c1`, the composite z-score was 1.44.
In the case of `O=C1NC(=O)C2C1C=CC(C(O)c1ccco1)N2Nc1ccccn1` (stereo not drawn), the composite z-score was 0.32.
Molecule `C=CCC(OC(C)=O)[C@@H]1[C@@H](N(Cc2cc3ccccc3o2)C(=O)c2ccc(C)cc2)c2cc(OCCCO)ccc2N1C(=O)Cc1ccc(OC)cc1` (stereo partly drawn) has a composite z-score of 0.289.
For `C=CCC(OC(C)=O)[C@@H]1[C@@H](N(Cc2ccc(-c3cccc(C(F)(F)F)c3)o2)C(=O)c2ccc(-c3ccccc3)cc2)c2cc(OCCCO)ccc2N1C(=O)c1ccc2ccccc2n1` (stereo partly drawn), the composite z-score was 0.129.
`CN1C(=O)C2C=CC(C(O)c3cccc(O)c3)N(Nc3ccccc3)C2C1=O` (stereo not drawn) gave a composite z-score of 0.517.
